# Measurements taken from PubChem BioAssay (NCI).
# This is part of a sample that, as a whole, favours compounds with a hit. Of some 83,000 tested, about 20% had one in any assay.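 A percent growth of 40 corresponds to 60% growth inhibition; 0 means no net growth; -100 means all cells died. Active threshold: below 10.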 Active and inactive are the calls of the source.
# Test system: COLO 205 colon
# Experiment: NCI-60 one-dose screen, 48 h (100 = growth as untreated, 0 = no growth, -100 = all killed)
# Conditions: 10 µM unless noted
row,Structure (SMILES),growth
1,COc1ccc2c(c1)OC1=C(C(=O)OC1)C2c1cc(OC)c2c(c1)OCO2 (centres undefined),-38.1% (active)
2,Cc1cccc(/C=N/Nc2cc(C)c3cccc(C)c3n2)n1,96.2% (inactive)
3,COc1ccc(C2C=C(c3ccc(Cl)cc3)N=C3SC=C(C)N32)c(Br)c1 (centres undefined),18.6% (inactive)
4,COC1=C(OC)C(=O)C(CCCCCCCCCC[P+](c2ccccc2)(c2ccccc2)c2ccccc2)=C(C)C1=O,-93.3% (active)
5,CC1CN(c2oc(-c3ccccc3)nc2C#N)CC(C)O1 (centres undefined),116% (inactive)
6,COc1ccc(Cn2cc3c(c2-c2cc(OC)c(OC)c(OC)c2)CCc2cnoc2-3)cc1,-27.7% (active)
7,COc1ccc(C2=C(c3cc(OC)c(OC)c(OC)c3)C(=O)CC2)cc1,-27.9% (active)
8,COc1ccc2c(c1)NC1=C(C(=O)OC1)C2c1cc(OC)c2c(c1)OCO2 (centres undefined),-56.9% (active)
9,O=[N+]([O-])c1cc(S(=O)(=O)Oc2ccccc2)ccc1Cl,5.56% (active)
10,COc1cc(NC(N)=NCCC(C)(C)Oc2ccc(C(F)(F)F)cc2)ncc1C#N,-87.8% (active)
11,COc1ccc(Nc2nn3c(-c4ccccc4)cc(-c4ccccc4)nc3c2C(N)=O)c(OC)c1,53.2% (inactive)
12,CC[N+](CC)=c1cc2oc3cc(N(C)C)ccc3nc-2cc1C,-9.82% (active)
13,COc1ccc(Nc2ncccc2C(=O)NCc2cn(Cc3cccc(Oc4ccccc4)c3)nn2)cc1,43.9% (inactive)
14,CN(C)CCOC(=O)Nc1ccccc1Cl,113% (inactive)
15,CN1CCN(Cc2ccc(NC(=O)c3cncc(C#Cc4cnc(N)c5cnccc45)c3)cc2C(F)(F)F)CC1,-20.2% (active)
16,CCC1=CCC[C@@]2(C)CCC[C@@]3(C)CCCC(C)(C)[C@]1([O-])[O+]32,112% (inactive)
17,CCNc1nc(S(=O)(=O)CC)nc2ccccc12,114% (inactive)
18,CC12CCC3C4(C)COC(c5ccco5)OC4CCC3(C)C1CC(C1=CCOC1=O)O2 (centres undefined),110% (inactive)
19,Cc1cc(C)n(-c2nnc3n2N=C(c2ccc(-c4ccccc4)cc2)CS3)n1,39.8% (inactive)
20,N=c1ccc2nc3ccc(N)cc3sc-2c1,0.589% (active)

row,Structure (SMILES),growth
1,CN(C)CCCC(C#N)c1ccccc1 (centres undefined),119% (inactive)
2,O=S(=O)(NCCCNc1nccc(-n2ccc3cccnc32)n1)c1cccc(C(F)(F)F)c1,108% (inactive)
3,COc1cccc(-c2cc3c(O)cc(C#N)cc3[nH]2)c1,115% (inactive)
4,CCCCCCCCCCCCNC(=O)[C@H]1CSC(c2ccsc2)N1 (some centres undefined),84% (inactive)
5,c1ccc(Nc2nc(Nc3ccccc3)nc(Nc3ccccc3)n2)cc1,76.1% (inactive)
6,O=C(Oc1ccccc1[N+](=O)[O-])C1CCCN1C(=O)OCc1ccccc1 (centres undefined),115% (inactive)
7,O=C(/C=C\c1cccc([N+](=O)[O-])c1)/C=C/c1cccc([N+](=O)[O-])c1,103% (inactive)
8,CCCCCCCCCCCCNC(=O)[C@H]1CSC(c2cc3ccccc3s2)N1 (some centres undefined),95.6% (inactive)
9,COc1ccc(S(=O)(=O)Nc2cc(/C=C\c3cc(OC)c(OC)c(OC)c3)cc(OC)c2OC)cc1,-62.4% (active)
10,Oc1ccc(Cl)cc1-c1cc(-c2ccc(F)cc2)n[nH]1,81.7% (inactive)
11,CCCCN(CCCC)C(=O)CC,119% (inactive)
12,COc1ccc(N2CCN(Cc3cc(C(=O)/C=C/c4c[nH]c5ccccc45)ccc3O)CC2)cc1,107% (inactive)
13,O=C1c2c(c3c4ccccc4n(CCCCCCBr)c3c3[nH]c4ccccc4c23)C(=O)N1O,62.4% (inactive)
14,CCCCCCCC[C@@H](O)CC(=O)N[C@@H](CC(N)=O)C(=O)N[C@@H](CCC(N)=O)C(=O)N[C@@H](CC(=O)c1cc(C)cc(O)c1C(=O)c1c(O)cccc1O)CC(C)C,13.5% (inactive)
15,S=C(S)NCCc1c[nH]c2ccccc12,125% (inactive)
16,O=C1/C(=C/c2ccccc2)Oc2ccc(O)c(I)c21,120% (inactive)
17,COc1ccc(C2=CC(c3cc(OC)c(OC)c(OC)c3)NC(=O)N2)cc1OC (centres undefined),-24.1% (active)
18,O=C(O)C1CCCCN1c1nc(Cl)nc(Cl)n1 (centres undefined),106% (inactive)
19,O=S(=O)(NCCCNc1nccc(-n2ccc3cccnc32)n1)c1ccc(Br)cc1,114% (inactive)
